{"source": "PubChem BioAssay (Tox21)", "note": "Records with an inconclusive call do not appear. Entries that show only a call come without a potency. Active and inactive are the calls of the source. Unless noted, the call rests on the fitted dose curve; in most records, active means well fitted curve in the direction sought with a large enough effect in the repeat runs; inconclusive means weak or mixed curves; inactive means flat fitted curve, though single readings scatter.", "data": [{"experiment": "qHTS assay for small molecule disruptors of the mitochondrial membrane potential - cell viability (AID 720634; calls by dose curve;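 further: human HepG2 liver cancer cells; nearly all actives have a fitted effect of over 20% in size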)", "conditions": "HepG2 viability, ATP luminescence (CellTiter-Glo), 1 h; series mostly up to 83.2 µM; activity change, negative = cytotoxicity: at the top concentration", "outline": "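HepG2 cells, 2,000 per well, attached overnight, then treated 1 hr at 37 C, 5% CO2. Viability read as ATP by CellTiter-Glo luminescence after 30 min at room temperature. Read in the same wells as the m-MPI membrane-potential dye assay.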", "values": [{"smiles": "Clc1cc(Cl)c(Cl)cc1Cl", "Potency": "inactive"}, {"smiles": "NCc1cccc(CN)c1", "Potency": "inactive"}, {"smiles": "CC[Si](OC(C)=O)(OC(C)=O)OC(C)=O", "Potency": "inactive"}, {"smiles": "O=S(=O)(O)CCS", "Potency": "inactive"}, {"smiles": "CCCCCCCCC", "Potency": "inactive"}, {"smiles": "C=C1C2CCC(C2)C1(C)C", "note": "(stereo not given)", "Potency": "inactive"}, {"smiles": "OCCOCCOCCOCCO", "Potency": "inactive"}, {"smiles": "C=C(C)C(=O)OCCC[Si](OC)(OC)OC", "Potency": "inactive"}, {"smiles": "CS(=O)(=O)c1ccc([C@@H](O)[C@@H](CO)NC(=O)C(Cl)Cl)cc1", "Potency": "inactive"}, {"smiles": "C=C(C#N)C(=O)OCC", "Potency": "inactive"}, {"smiles": "CCCCCCCCCCCCN", "Potency": "inactive"}, {"smiles": "NCCc1ccc(O)c(O)c1", "Potency": "inactive"}, {"smiles": "CC1=C(CC(=O)O)c2cc(F)ccc2/C1=C\\c1ccc(S(C)=O)cc1", "note": "(stereo not given)", "activity change, negative = cytotoxicity": "13.7% (inactive)"}, {"smiles": "COC(=O)c1ccccc1O", "Potency": "inactive"}, {"smiles": "O=C(O)c1cc(-c2ccccc2)nc2ccccc12", "Potency": "inactive"}, {"smiles": "Cc1ccc(N)c(S(=O)(=O)O)c1", "Potency": "inactive"}, {"smiles": "CCCCC/C=C\\C/C=C\\CCCCCCCC(=O)OC", "Potency": "inactive"}, {"smiles": "C/C=C(C)/C=C/C=C(C)C", "Potency": "inactive"}, {"smiles": "COC(=O)c1ccc(C(=O)OC)cc1", "Potency": "inactive"}, {"smiles": "OC[C@@H](O)[C@@H](O)[C@H](O)[C@@H](O)CO", "Potency": "inactive"}, {"smiles": "CC#C[C@]1(O)CC[C@H]2[C@@H]3CCC4=CC(=O)CCC4=C3[C@@H](c3ccc(N(C)C)cc3)C[C@@]21C", "Potency": "inactive"}, {"smiles": "CCOC(=O)[C@H](CCc1ccccc1)N[C@@H](C)C(=O)N1Cc2ccccc2C[C@H]1C(=O)O", "Potency": "inactive"}, {"smiles": "Nc1nc2ncc(CNc3ccc(C(=O)N[C@@H](CCC(=O)O)C(=O)O)cc3)nc2c(=O)[nH]1", "Potency": "inactive"}, {"smiles": "CCOC(=O)/C=C\\C(=O)OCC", "Potency": "inactive"}, {"smiles": "CC1Cc2ccccc2N1NC(=O)c1ccc(Cl)c(S(N)(=O)=O)c1", "note": "(stereo not given)", "Potency": "inactive"}, {"smiles": "CCCCNC(N)=O", "Potency": "inactive"}, {"smiles": "Cc1cc(=O)[nH]c(C(C)C)n1", "Potency": "inactive"}, {"smiles": "CCC(C)C=O", "note": "(stereo not given)", "Potency": "inactive"}, {"smiles": "Cn1c([N+](=O)[O-])cnc1COC(N)=O", "Potency": "inactive"}, {"smiles": "CC1(C)CC(N=C=O)CC(C)(CN=C=O)C1", "note": "(stereo not given)", "Potency": "inactive"}, {"smiles": "CCCCC(CC)COC(=O)CCCCCCCC(=O)OCC(CC)CCCC", "note": "(stereo not given)", "Potency": "inactive"}, {"smiles": "NC(=O)/N=N/C(N)=O", "Potency": "inactive"}, {"smiles": "CC(C)(CO)COC(=O)C(C)(C)CO", "Potency": "inactive"}]}, {"experiment": "qHTS assay to test for compound auto fluorescence at 590 nm (red) in HepG2 cells (AID 720674)", "conditions": "HepG2 autofluorescence, red 540/590 nm, 1 h; series mostly up to 91.3 µM; fluorescence, relative to Rose Bengal: at the top concentration", "outline": "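1 hr compound incubation on HepG2 cells, 37 C, 5% CO2; plate read ex 540 nm / em 590 nm; intensities reported as Rose Bengal sodium equivalents.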", "values": [{"smiles": "NCc1cccc(CN)c1", "outcome": "inactive"}, {"smiles": "CC[Si](OC(C)=O)(OC(C)=O)OC(C)=O", "outcome": "inactive"}, {"smiles": "O=S(=O)(O)CCS", "outcome": "inactive"}, {"smiles": "CCCCCCCCC", "outcome": "inactive"}, {"smiles": "OCCOCCOCCOCCO", "outcome": "inactive"}, {"smiles": "C=C(C)C(=O)OCCC[Si](OC)(OC)OC", "outcome": "inactive"}, {"smiles": "CCCCCCCCCCCCN", "outcome": "inactive"}, {"smiles": "O=c1c(-c2ccc(O)cc2)coc2cc(O)ccc12", "fluorescence, relative to Rose Bengal": "-0.0748% (inactive)"}, {"smiles": "COC(=O)c1ccc(C(=O)OC)cc1", "outcome": "inactive"}, {"smiles": "OC[C@@H](O)[C@@H](O)[C@H](O)[C@@H](O)CO", "outcome": "inactive"}, {"smiles": "CC#C[C@]1(O)CC[C@H]2[C@@H]3CCC4=CC(=O)CCC4=C3[C@@H](c3ccc(N(C)C)cc3)C[C@@]21C", "outcome": "inactive"}, {"smiles": "Nc1nc2ncc(CNc3ccc(C(=O)N[C@@H](CCC(=O)O)C(=O)O)cc3)nc2c(=O)[nH]1", "outcome": "inactive"}, {"smiles": "Cc1cc(=O)[nH]c(C(C)C)n1", "outcome": "inactive"}, {"smiles": "CCC(C)C=O", "note": "(stereo not given)", "outcome": "inactive"}, {"smiles": "Cn1c([N+](=O)[O-])cnc1COC(N)=O", "outcome": "inactive"}, {"smiles": "CCC(=O)O", "outcome": "inactive"}, {"smiles": "CC(C)(CO)COC(=O)C(C)(C)CO", "outcome": "inactive"}]}, {"experiment": "qHTS assay to test for compound auto fluorescence at 535 nm (green) in HepG2 cells (AID 720675)", "conditions": "green autofluorescence 485/535 nm, 1 h; series mostly up to 91.3 µM; fluorescence, % of fluorescein control: at the top concentration", "values": [{"smiles": "NCc1cccc(CN)c1", "outcome": "inactive"}, {"smiles": "CC[Si](OC(C)=O)(OC(C)=O)OC(C)=O", "outcome": "inactive"}, {"smiles": "O=S(=O)(O)CCS", "outcome": "inactive"}, {"smiles": "C=C1C2CCC(C2)C1(C)C", "note": "(stereo not given)", "outcome": "inactive"}, {"smiles": "CS(=O)(=O)c1ccc([C@@H](O)[C@@H](CO)NC(=O)C(Cl)Cl)cc1", "outcome": "inactive"}, {"smiles": "CCCCCCCCCCCCN", "outcome": "inactive"}, {"smiles": "O=[N+]([O-])C(CO)(CO)CO", "outcome": "inactive"}, {"smiles": "NCCc1ccc(O)c(O)c1", "outcome": "inactive"}, {"smiles": "CC1=C(CC(=O)O)c2cc(F)ccc2/C1=C\\c1ccc(S(C)=O)cc1", "note": "(stereo not given)", "outcome": "inactive"}, {"smiles": "COC(=O)c1ccccc1O", "outcome": "inactive"}, {"smiles": "Cc1ccc(N)c(S(=O)(=O)O)c1", "outcome": "inactive"}, {"smiles": "CCCCC/C=C\\C/C=C\\CCCCCCCC(=O)OC", "outcome": "inactive"}, {"smiles": "COC(=O)c1ccc(C(=O)OC)cc1", "outcome": "inactive"}, {"smiles": "OC[C@@H](O)[C@@H](O)[C@H](O)[C@@H](O)CO", "outcome": "inactive"}, {"smiles": "CCOC(=O)[C@H](CCc1ccccc1)N[C@@H](C)C(=O)N1Cc2ccccc2C[C@H]1C(=O)O", "outcome": "inactive"}, {"smiles": "CC1Cc2ccccc2N1NC(=O)c1ccc(Cl)c(S(N)(=O)=O)c1", "note": "(stereo not given)", "outcome": "inactive"}, {"smiles": "CCCCNC(N)=O", "outcome": "inactive"}, {"smiles": "Clc1ccc(Cl)c(Cl)c1Cl", "outcome": "inactive"}, {"smiles": "CCCCC(CC)COC(=O)CCCCCCCC(=O)OCC(CC)CCCC", "note": "(stereo not given)", "outcome": "inactive"}, {"smiles": "NC(=O)/N=N/C(N)=O", "outcome": "inactive"}, {"smiles": "CCC(=O)O", "outcome": "inactive"}]}, {"experiment": "qHTS assay to test for compound auto fluorescence at 460 nm (blue) in HEK293 cells (AID 720678)", "conditions": "blue autofluorescence 405/460 nm; series mostly up to 91.3 µM; fluorescence, % of triamterene: at the top concentration", "outline": "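Measured: blue fluorescence (Ex 405/Em 460 nm) of compound-treated HEK293 cells, incubated overnight at 37C with 5% CO2 and scaled to triamterene equivalents.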", "values": [{"smiles": "Clc1cc(Cl)c(Cl)cc1Cl", "Potency": "inactive"}, {"smiles": "OCCOCCOCCOCCO", "Potency": "inactive"}, {"smiles": "C=C(C)C(=O)OCCC[Si](OC)(OC)OC", "Potency": "inactive"}, {"smiles": "CS(=O)(=O)c1ccc([C@@H](O)[C@@H](CO)NC(=O)C(Cl)Cl)cc1", "Potency": "inactive"}, {"smiles": "C=C(C#N)C(=O)OCC", "Potency": "inactive"}, {"smiles": "CCCCCCCCCCCCN", "Potency": "inactive"}, {"smiles": "O=[N+]([O-])C(CO)(CO)CO", "Potency": "inactive"}, {"smiles": "O=C(O)c1cc(-c2ccccc2)nc2ccccc12", "Potency": "inactive"}, {"smiles": "O=c1c(-c2ccc(O)cc2)coc2cc(O)ccc12", "fluorescence, % of triamterene": "0.64% (inactive)"}, {"smiles": "Cc1ccc(N)c(S(=O)(=O)O)c1", "Potency": "inactive"}, {"smiles": "CCCCC/C=C\\C/C=C\\CCCCCCCC(=O)OC", "Potency": "inactive"}, {"smiles": "CC#C[C@]1(O)CC[C@H]2[C@@H]3CCC4=CC(=O)CCC4=C3[C@@H](c3ccc(N(C)C)cc3)C[C@@]21C", "Potency": "inactive"}, {"smiles": "CCOC(=O)[C@H](CCc1ccccc1)N[C@@H](C)C(=O)N1Cc2ccccc2C[C@H]1C(=O)O", "Potency": "inactive"}, {"smiles": "CCOC(=O)/C=C\\C(=O)OCC", "Potency": "inactive"}, {"smiles": "CC1Cc2ccccc2N1NC(=O)c1ccc(Cl)c(S(N)(=O)=O)c1", "note": "(stereo not given)", "Potency": "inactive"}, {"smiles": "CCCCNC(N)=O", "Potency": "inactive"}, {"smiles": "Oc1c(Cl)cc(Cl)c(Cl)c1Cl", "Potency": "inactive"}, {"smiles": "Clc1ccc(Cl)c(Cl)c1Cl", "Potency": "inactive"}, {"smiles": "Cc1cc(=O)[nH]c(C(C)C)n1", "Potency": "inactive"}, {"smiles": "CCC(C)C=O", "note": "(stereo not given)", "Potency": "inactive"}, {"smiles": "Cn1c([N+](=O)[O-])cnc1COC(N)=O", "Potency": "inactive"}, {"smiles": "CC1(C)CC(N=C=O)CC(C)(CN=C=O)C1", "note": "(stereo not given)", "Potency": "inactive"}, {"smiles": "CCCCC(CC)COC(=O)CCCCCCCC(=O)OCC(CC)CCCC", "note": "(stereo not given)", "Potency": "inactive"}, {"smiles": "NC(=O)/N=N/C(N)=O", "Potency": "inactive"}]}]}
